Shown is part of a subset that was picked to be rich in hits.
Shiga toxin inh = A qHTS for Small Molecule Inhibitors of Shiga Toxin; inhibition, % at 38.7 µM; Vero cells, Shiga toxin protein synthesis inhibition reporter; actives 9.2% (n = 290,000); in the data active means inhibition mostly above about 28%, no sharp cut-off; inactive means mostly below about 43%; further: 0% is about no effect
Cycloheximide cs = Cycloheximide Counterscreen for Small Molecule Inhibitors of Shiga Toxin | actives 12% (n = 300,000) | cell reporter, cycloheximide protein synthesis inhibition counterscreen | max response, %; in the data active means max response mostly above about 13%, no sharp cut-off; inactive means mostly below about 14%; further: read at 38.3 µM for the half of the compounds with a filed dose; 0% is about no effect
Marburg entry inh = qHTS for inhibitors of binding or entry into cells for Marburg Virus; Marburg virus pseudotyped entry inhibition, cell reporter; Potency, µM (highest dose often 37.8 µM), inactives show at the highest dose activity change, negative = inhibition, hits mostly inhibitors; actives 1.8% (n = 300,000); calls by dose curve; tested in HEK293 cells; further: potency means the concentration at half of the fitted maximal effect; on the % scale 0 is the no-effect control and ±100 the full control effect
VACV Venus inh = qHTS for Stage-Specific Inhibitors of Vaccinia Orthopoxvirus: Venus Reporter Primary qHTS; Vaccinia virus Venus reporter expression, fluorescence; Potency, µM (doses to about 36.5 µM), without a hit: at the top dose activity change, negative = inhibition, actives largely listed as inhibitors; actives 0.46% (n = 330,000); calls by dose curve; tested in A549 cells; further: potency means the concentration at half of the fitted maximal effect; on the % scale 0 is the no-effect control and ±100 the full control effect; nearly all actives have a fitted effect of over 30% in size
VACV mCherry inh = qHTS for Stage-Specific Inhibitors of Vaccinia Orthopoxvirus: mCherry Reporter Primary qHTS | Vaccinia virus mCherry reporter infection, fluorescence | Potency, µM (doses to about 36.5 µM), inactives show top-dose activity change, negative = inhibition, actives largely listed as inhibitors | actives 0.63% (n = 310,000) | AID 720579, 2013; calls by dose curve; tested in A549 cells; further: potency means the concentration at half of the fitted maximal effect; on the % scale 0 is the no-effect control and ±100 the full control effect; nearly all actives have a fitted effect of over 35% in size
Lassa entry inh = qHTS for Inhibitors of binding or entry into cells for Lassa Virus | actives 1.2% (n = 300,000) | Lassa virus pseudotype entry inhibition, cell reporter | AID 540256, 2011 | Potency, µM (top dose mostly 37.9 µM), without a hit: at the top dose activity change, negative = inhibition, actives largely listed as inhibitors; calls by dose curve; tested in HEK293 cells; further: potency means the concentration at half of the fitted maximal effect; on the % scale 0 is the no-effect control and ±100 the full control effect; nearly all actives have a fitted effect of over 50% in size
Numbers without * were called inactive; i = inactive; ? = inconclusive; . = not tested or not shown; + = active, no number; ! = repeats disagree; [ ] = remark or other dose.

SMILES	Shiga toxin inh	Cycloheximide cs	Marburg entry inh	VACV Venus inh	VACV mCherry inh	Lassa entry inh
O=C(Cc1ccccc1)Nc1nonc1NC(=O)c1ccccc1	-1	-1	13µM*	-12%	i	?
COc1ccccc1C(=O)COC(=O)CN1C(=O)C2CC=CCC2C1=O (stereo not drawn)	.	.	-2%[46.1 µM]	-2%	-17%	0%
Cn1cc(/C=C/C(=O)c2ccccc2)c2ccccc21	74*	41*	?	2%[7.34 µM]	i[7.34 µM]	?
NS(=O)(=O)c1ccc(CCNC(=O)c2ccc3c(c2)OCCO3)cc1	-16	-6	?	-7%	-12%	-2%
Fc1ccc(-c2ncn(C3CCNCC3)c2-c2ccnc(Oc3ccc4c(c3)OCO4)n2)cc1	.	.	.	.	.	13µM*
CCn1c(C)c(C(=O)c2ccccc2)c(C#N)c1C(=O)O	25	21*	.	.	.	.
NC1=NC[C@H](CC2CCCCC2)N1CCc1cc(C(F)(F)F)cc(C(F)(F)F)c1	-13	-5	.	10µM*	?	.
CC(=O)c1nn(-c2ccc(Cl)cc2)cc1C(=O)c1ccccc1	.	.	?	5%	-5%	-7%
COCC(=O)Nc1cc(C(=O)NC2CCc3ccccc32)c2c(c1)nc(-c1ccncc1)n2C (stereo not drawn)	.	.	.	16%	2%	.
C=CCN1CC[C@]23c4c5ccc(O)c4O[C@@H]2/C(=N/N=C2\CC[C@@]4(O)C6Cc7ccc(O)c8c7[C@@]4(CCN6CC=C)[C@@H]2O8)CC[C@@]3(O)C1C5	.	.	4.5µM*	.	.	16µM*
Cc1ccc(NC(=O)Nc2nnc(SCC(=O)N3CCCCC3)s2)cc1	.	.	.	-9%[7.34 µM]	-2%[7.34 µM]	-3%[46.1 µM]
COc1ccccc1OCCOc1ccc(C(=O)c2ccccc2)cc1	8	7	-29%	-3%	-17%	?
COc1ccccc1CNC(=O)C(=O)NCC1CCCO1 (stereo not drawn)	62*	24*	5%	-2%	-13%	14%
CCc1nnc(NC(=O)CSc2nnc(C(C)NC(=O)c3ccccc3)n2C)s1 (stereo not drawn)	4	-7	-25%[46.1 µM]	-9%	-24%	-3%[46.1 µM]
Cc1ccc(OCCSc2nc3ccccc3n2CC(=O)N2CCOCC2)cc1C	.	.	-22%[46.1 µM]	-4%	-11%	26%[46.1 µM]
Cn1ccc2cc(OCc3ccccc3)ccc21	.	.	?	-5%	-12%	-4%
COc1ccc(-c2nc(CSCC(=O)N3CCN(c4ccccc4F)CC3)c(C)o2)cc1	.	.	?	?	?	-28%[46.1 µM]
O=C(Nc1cccc(Cl)c1)Nc1nnc(CC2=CCCCC2)s1	-4	-2	17%	.	.	8%
COC(=O)c1ccccc1C(=O)N1CCCC(CCC(=O)NCc2ccc(F)c(F)c2)C1 (stereo not drawn)	93*	41*	?	5%	-4%	-5%[46.1 µM]
Cc1ccc(S(=O)(=O)CCC(=O)OCC(=O)N2c3ccccc3NC(=O)C2(C)C)cc1	.	.	4%	-14%	-1%	-6%
Cc1cnc(NC(=O)CSc2nnc(COc3ccccc3)o2)s1	30	1	-9%[46.1 µM]	-7%	i	30%
CCNC(=O)COC(=O)c1cc(C)nc2ccccc12	-2	-1	-3%[46.1 µM]	-9%	-4%	10%
COc1ccc(NC(=S)NC(=O)Cc2ccccc2)c(OC)c1	.	-2	7%[46.1 µM]	-10%	-11%	-3%[46.1 µM]
COc1cc(OC)c2nc(-c3cc4c(c(OC)c3)OCCN(C(=O)C(C)c3n[nH]c(=O)c5ccccc35)C4)cc(C)c2c1 (stereo not drawn)	.	.	.	-12%	i	.
CCc1nc2cc(C(=O)N3CCC[C@H]3CO)cc(NC(=O)c3ccccc3OC)c2n1C	.	.	.	-9%	-10%	.
SMILES	Shiga toxin inh	Cycloheximide cs	Marburg entry inh	VACV Venus inh	VACV mCherry inh	Lassa entry inh
O=C(NCCc1c[nH]c2ccccc12)/C(=C/c1ccco1)NC(=O)c1ccco1	-6	-1	?	8%	i	10%
C/C(=N\NC(=O)c1ccccc1C)c1ccc(NC(=O)c2cccs2)cc1	114*	46*	-25%	-13%	-15%	-14%
COC(=O)C(C)(N)Cc1ccc(O)cc1 (stereo not drawn)	.	.	2.8µM*!	-15%	-14%	?
Fc1cccc(NCc2ccoc2)c1	-5	-2	26%	.	.	0%
COc1ccc(S(=O)(=O)c2cn(Cc3ccccc3)c3cc(N4CCCC4)c(F)cc3c2=O)cc1	.	.	.	-5%	-12%	-23%[46.1 µM]
Cc1cn([C@H]2C=C[C@@H](CO)O2)c(=O)[nH]c1=O	162*!	52*!	?	-12%	-17%	-16%
COC(=O)CCS(=O)(=O)c1nc(-c2ccccc2)cc(C(F)(F)F)n1	-17	1	?	.	.	23µM*
O=[N+]([O-])c1ccc(Cc2nnc(-c3ccc(F)cc3)o2)cc1	75*	33*	.	.	.	.
Cc1[nH]c2ccccc2c1CCNC(=O)CCC(=O)c1ccccc1	-5	13	1%	-7%	i	12%
CCOc1ccccc1C=NN=Cc1ccccc1O	.	.	24%	-11%	i	5%[46.1 µM]
Clc1ccc(OCCN2CCOCC2)cc1Cl	70*	17	-1%	-14%	-16%	-10%
O=C(O)c1ccc(N/N=C2/CCSc3ccc(F)cc32)cc1	34	38*	18%[46.1 µM]	-7%	?	-11%[46.1 µM]
Cc1cccc(C(=O)OCC(=O)Nc2nccs2)c1	36	19*	8%	.	.	1%
COCCCN1C(=O)c2ccc(C(=O)Nc3ccccc3OC)cc2C1=O	-4	6	-16%	-8%	-11%	9%
Cc1cc(C(=O)C(C)Sc2cccc[n+]2[O-])c(C)n1-c1ccc(Cl)cc1 (stereo not drawn)	10	10*	?	-19%	-27%	?
O=C(Nc1nc(-c2cccnc2)cs1)c1ccccc1Cl	18	-2	-20%[46.1 µM]	4%	7%	2%
O=C(Nc1nc2ccccc2[nH]1)NC1CCCCC1	81*	46*	?	-20%	-10%	11µM*
COc1cc2cccc(OC)c(=O)c2c(O)c1OC	23	34*	23%[46.1 µM]	-10%	i	-1%[46.1 µM]
O=C1NC(=Nc2ccccc2)S/C1=C\c1cccs1	89*	45*	.	.	.	.
CCc1ccc(NC(=S)Nc2ccc3cn[nH]c3c2)cc1	50*	14	?	-1%	-18%	?
CCCSc1nsc(NC(=O)c2cccnc2OCC)n1	22	11	.	.	.	.
C1=Cc2ccccc2/C1=C\c1cccc(/C=C2\C=Cc3ccccc32)c1	.	.	.	-20%	-3%	.
C=C1C(C(=O)Nc2ccc(OCC)cc2)C1C(=O)Nc1ccc(OCC)cc1 (stereo not drawn)	15	-3	-23%[46.1 µM]	-6%	i	23%[46.1 µM]
COc1cc(OC)cc(C(=O)NNc2nc3cc4c(cc3s2)OCO4)c1	-6	-1	22%	-11%	?	5%
O=C(N/N=C\c1ccccc1F)c1ccc(-c2ccccc2)cc1	28	36*	25%[46.1 µM]	10%	-10%	-1%[46.1 µM]
O=C(NCc1ccccc1)c1ccc(Br)cc1Br	+	23*	17%	-12%	-12%	-3%
COC(=O)C1=C(N)Oc2cc(C)[nH]c(=O)c2C1c1ccccc1OC (stereo not drawn)	18	1	-7%	-12%	-12%	1%
CC1(C)Cc2ccccc2C2=NNC(=O)C2=N1	33	9	?	28µM*	?	?
O=C(/C=C/c1ccc(Br)o1)Nc1nccs1	95*	39*	?	.	.	2%
CCOc1cccc(OCCn2cnc3ccccc3c2=O)c1	35*	13	-1%	-4%	-5%	18%

Assay outcomes from PubChem.
